# Reference: PubChem BioAssay AID880 (National Center for Advancing Translational Sciences (NCATS), 2007)
# About 1,000 (0.43%) of roughly 230,000 compounds were called active. This is one part of a sample in which actives are shown more often than they occur. A number with no mark means an inactive call. Calls follow the shape of the dose curve; as a rule, active = well fitted inhibition curve with a large enough effect (not every such curve was filed as active); inactive = no such curve, though single readings can be large or run the other way.
# Biological target: Guanine nucleotide-binding protein G(i) subunit alpha-1 (Homo sapiens) (UniProt P63096)
# Sequence (P63096 whole entry, looked up): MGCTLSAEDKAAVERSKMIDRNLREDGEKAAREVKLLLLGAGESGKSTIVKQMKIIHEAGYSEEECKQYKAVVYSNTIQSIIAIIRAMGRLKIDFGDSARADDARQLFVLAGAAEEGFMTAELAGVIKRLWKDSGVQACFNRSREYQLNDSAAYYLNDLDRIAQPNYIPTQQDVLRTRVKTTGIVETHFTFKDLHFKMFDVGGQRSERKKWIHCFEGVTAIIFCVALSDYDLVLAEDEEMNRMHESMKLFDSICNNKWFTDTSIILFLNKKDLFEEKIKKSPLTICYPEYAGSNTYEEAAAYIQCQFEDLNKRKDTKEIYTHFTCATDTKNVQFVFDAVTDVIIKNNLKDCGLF
# Assay: qHTS Assay for Inhibitors of RGS12 GoLoco Motif Activity (Red Fluorophore); also: nearly all actives have a fitted effect of over 30% in size
# Settings: Gai1:RGS12 GoLoco peptide FP, rhodamine, 10 min; series mostly up to 61.6 µM; activity, negative = inhibition: at the top concentration
# Source text: Assay Submitter: Siderovski, David P, University of North Carolina at Chapel Hill
# Screening Center PI: Austin, C.P.
# Screening Center: NIH Chemical Genomics Center [NCGC]
# G-protein-coupled receptors (GPCRs) are major targets for drug discovery. The regulator of G-protein signaling (RGS)-protein family has important roles in GPCR signal transduction. RGS proteins contain a conserved RGS-box, which is often accompanied by other signaling regulatory elements. RGS proteins accelerate the deactivation of G proteins to reduce GPCR signaling; however, some also have an effector function and transmit signals. Combining GPCR agonists with RGS inhibitors should potentiate responses, and could markedly increase the agonist's regional specificity. The diversity of RGS proteins with highly localized and dynamically regulated distributions in brain makes them attractive targets for pharmacotherapy of central nervous system disorders. […] A complex of Gai1 and fluorescently labeled G-alpha-binding peptide (the "GoLoco motif") derived from RGS12 is incubated with library members. Inhibitors of the binding are detected by a decrease in the fluorescence polarization (FP) of the fluorophore. Protein was supplied by Prof. David Siderovski, University of North Carolina at Chapel Hill.
# Assay Buffer: 10 mM Tris-HCl, 150 mM NaCl, 0.1 mM GDP (prepared fresh), and 0.05% NP40 at pH 7.5.
# 15 nM Rhodamine labeled peptide/25 nM protein in columns 1, 2, 5 - 48. Titration of unlabeled peptide control ([H][…][NH2], custom synthesized and HPLC-purified by Tufts University Core Facility) from 20 mM, then 1:2 dilution, 16-point in duplicate, pin-transferred to column 2, rows 1 to 32. Column 1 is neutral.
# Rhodamine-labeled peptide (Rhodamine-[…]-NH2) was custom-synthesized and HPLC-purified by Invitrogen (Carlsbad, CA).
# Four uL of reagents were dispensed to 1536-well Greiner black solid-bottom plates. Compounds and controls (23 nL) were transferred via Kalypsys PinTool. The plates were incubated for 10 min at room temperature, and then read on ViewLux (Perkin-Elmer) High-throughput CCD imager using BODIPY for the rhodamine-labeled decapeptide probe. During dispense, reagent bottles were kept submerged into 4 deg C water bath and all liquid lines were covered with aluminum foil to minimize probe and protein degradation. All screening operations were performed on a Kalypsys robotic system (Kalypsys, Inc., San Diego, CA) containing one RX-130 and two RX-90 anthropomorphic robotic arms.
# % is scaled to controls: 0 for no effect and ±100 for the full control effect; potency is read from the fitted curve at half-maximal effect.
SMILES,Potency,"activity, negative = inhibition"
CC(C)CCC1(CCN)C(=O)NC(=O)NC1=O,–,2.09% [at 14.2 µM]
C[C@@]12CC[C@H](O)C[C@@H]1CC[C@@H]1[C@@H]2CC[C@@]2(C)[C@@H](C3=CC(=O)OC3)[C@H](O)C[C@]12O,–,3.75% [at 14.2 µM]
C[N+]12CN3CN(CN(C3)C1)C2,8.91 µM (active),–
CC(C)(O)/C=C\C(=O)[C@](C)(O)[C@H]1[C@H](O)C[C@]2(C)[C@@H]3CC=C4[C@@H](C=C(O)C(=O)C4(C)C)[C@]3(C)C(=O)C[C@@]12C,–,6.59% [at 14.2 µM]
CN1[C@@H]2CC[C@H]1CC(OC(=O)c1cc(Cl)cc(Cl)c1)C2 (stereo not given in full),–,-5.38%
CCCCN1C2CCC1CC(OC(c1ccc(F)cc1)c1ccc(F)cc1)C2 (stereo not given),–,8.26%
CO[C@@H]1C[C@@H](C[C@H]2CC[C@H](C)[C@@H]([C@@H](C)C(=O)O)O2)O[C@]2(O[C@](C)([C@H]3CC[C@@](C)(C4OC([C@H]5O[C@@](O)(CO)[C@H](C)C[C@@H]5C)C[C@@H]4C)O3)C[C@H]2C)[C@@H]1C (stereo not given in full),–,2.64%
CC[C@@](O)(C(=O)O)c1cc2n(c(=O)c1CO)Cc1cc3ccccc3nc1-2,–,-0.459% [at 14.2 µM]
Cc1ccc(S(=O)(=O)O[C@H]2CN3CCC2CC3)cc1,–,-0.505% [at 14.2 µM]
COc1ccccc1N=Nc1c(O)[nH]c(=S)[nH]c1=O,–,28.9%
CC(=O)c1c(O)c(C)c(O)c(Cc2c(O)c3c(c(C(=O)/C=C\c4ccccc4)c2O)OC(C)(C)C=C3)c1O,–,5.48%
Fc1ccc(C(OCCN2CCN(C/C=C\c3ccccc3)CC2)c2ccc(F)cc2)cc1,–,12.7%
O=C(O)C1C2CCC(O2)C1C(=O)O (stereo not given),–,10.6%
O=C(O)C(=O)Cc1ccc2c(c1)OCO2,–,-7.42% [at 14.2 µM]
CN(C)C1C(=O)C(C(N)=O)=C(O)[C@@]2(O)C(=O)C3=C(O)c4c(O)cccc4[C@@](C)(O)C3C[C@@H]12 (stereo not given in full),–,0.74%
CC(=O)O[C@H]1CC[C@@]2(C)[C@@H](CC[C@H]3[C@H]2CC(=O)[C@]2(C)[C@@H]3C[C@@H](N3CC3)[C@H]2C(C)=O)C1,–,4.86% [at 14.2 µM]
CS(=N)(=O)CC[C@H](N)P(=O)(O)O (stereo not given in full),–,3.42% [at 14.2 µM]
OC(CNC1CCCCC1)c1ccccc1 (stereo not given),–,5.96%
ClC(Cl)=C(Cl)C(Cl)=C(Cl)Cl,–,5.03%
CN(C)[C@@H]1C(=O)C(C(N)=O)=C(O)[C@@]2(O)C(=O)C3=C(O)c4c(O)cccc4[C@@](C)(O)C3CC12 (stereo not given in full),–,-6.35%
Cc1cc(-c2ccc(N)c(C)c2)ccc1N,25.1 µM (active),–
C[C@H](Br)C(=O)N[C@H](CO)C(=O)O,–,5.42% [at 14.2 µM]
CC(C)(Cc1c[nH]c2ccc(Cl)cc12)NCCOc1ccccc1OCC1CC1,–,inactive
CCN(CC)CCn1ncc2c(N)ncnc21,–,8.05% [at 14.2 µM]
CC(=O)OC1C2CCC3C1(CC(O)[C@@]1(O)[C@@H](CC(O)C1(C)C)[C@]3(C)O)C[C@@]2(C)O (stereo not given in full),25.1 µM (active),–
CNC(C)[C@@H](O)c1ccccc1 (stereo not given in full),7.94 µM (active),–
COc1ccccc1N=C1SCCCN1C,3.16 µM (active),–
CC(C)(c1ccccc1)c1ccc(O)cc1,–,-5%
CC(C)CC(C)Nc1ccc(Nc2ccccc2)cc1 (stereo not given),–,0.206%
NCC[Se][Se]CCN,0.631 µM (active),–
